Experimental data as given in PubChem BioAssay AID2732 (Emory University Molecular Libraries Screening Center, 2010).
Among all 220,000 compounds or so, about 8,200 (3.7%) were called active. This is one part of a sample in which actives are shown more often than they occur. A number with no mark means an inactive call.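 How the source made its calls: active means compounds that reduced the stress-induced luciferase reporter signal by more than about 70% of percent inhibition (limit read from the data); inactive means the rest.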

Test: blockers of ER-stress CHOP reporter expression – cell-based, unfolded protein response, luciferase reporter, primary screen (AID 2732);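 further: 0% = tunicamycin plus vehicle and 100% = wells without tunicamycin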
Conditions: CHO-K1 CHOP-promoter luciferase, tunicamycin-induced, 15-18 h; at 10 µM; hits give high values

Compound	inhibition
CCc1ccccc1NC(=O)c1cccs1	39.1%
O=C(NCC1COc2ccccc2O1)C1(c2ccccc2)CCCC1 (stereo not drawn)	17.7%
Cc1cc(NC(=O)Nc2ccc(Cl)cc2)n(-c2ccccc2)n1	10.7%
CC(C)(C)C1CCC(OC(=O)CCC(=O)Nc2ccccc2)CC1 (stereo not drawn)	71.5% (active)
CC(C)(C)c1nc2ccccc2c(=O)n1N1C(=O)c2ccccc2C1=O	71.3% (active)
Cc1cc(C)c(C#N)c(SCC(=O)Nc2ccccc2)n1	41.3%
Cc1cccc(NC(=O)CSc2nnc(CCNC(=O)OC(C)(C)C)o2)c1C	-14.5%
COCCOC(=O)C1=C(C)NC(=O)CC1c1cc2c(cc1Br)OCO2 (stereo not drawn)	-14.4%
CCc1ccc(S(=O)(=O)NCC(O)COc2ccc(OC)cc2)cc1 (stereo not drawn)	16.3%
CCC(C)NC(=O)CN(C1CCCCC1)S(C)(=O)=O (stereo not drawn)	5.15%
COc1ccc(C(CCNCc2ccccc2F)c2ccc(F)cc2)cc1 (stereo not drawn)	79.4% (active)
Cc1ccccc1NC(=O)c1ccc(COc2ccc3c(C)cc(=O)oc3c2)cc1	73.8% (active)
O=C1N/C(=N\N=C\c2ccco2)SC1Cc1ccc(F)cc1 (stereo not drawn)	2.81%
O=C1OC(/C=C/c2ccccc2)=NC/1=C/c1ccco1	0.75%
Cc1ccc(C)c(S(=O)(=O)N2CCN(CC(=O)Nc3ccc([N+](=O)[O-])cc3)CC2)c1	42%
CCC(C)NC(=O)C1c2ccccc2Oc2ccccc21 (stereo not drawn)	-5.78%
O=S(=O)(c1ccc(NC(=S)NN=C(C2CC2)C2CC2)cc1)N1CCOCC1	-4.48%
Cc1cc(NC(=O)/C=C/C(=O)N(CC(=O)NC2CCCC2)c2ccc(F)cc2)no1	-11.4%
COc1ccc(N=C(C)c2sc3ccccc3c2O)cc1	1.74%
COc1cc(/C=N/NC(=O)c2ccccc2)ccc1OS(=O)(=O)c1ccccc1	-6.49%
C/C(=N/NC(=O)c1ccn(C)n1)c1ccncc1	12.5%
CCOC(=O)CN(C)S(=O)(=O)c1ccc(-c2cc(C(=O)OC)sc2C(F)(F)F)cc1	-2.09%
COCc1cc(=O)oc2cc(NS(=O)(=O)c3ccc(C)cc3)ccc12	9.01%
Cc1c(NC(=O)CN2C(=O)C(=O)N(Cc3ccccc3)C2=O)c(=O)n(-c2ccccc2)n1C	-4.43%

Compound	inhibition
Cc1cc2cc(CN(Cc3cccs3)Cc3nnnn3CC3CCCO3)c(=O)[nH]c2cc1C (stereo not drawn)	20.8%
O=C(O)COCC(=O)NCc1csc2ccc(Cl)cc12	1.58%
CSc1nnnn1-c1c(C)cc(C)cc1C	3.56%
CCOC(=O)C1=C(C)NC(=O)NC1c1ccccc1 (stereo not drawn)	5.41%
Cc1ccc(C2(C(F)(F)F)N=C3Sc4cc(C)cc(C)c4N3C(=O)N2)cc1 (stereo not drawn)	76.7% (active)
CC(C)=CCC/C(C)=C/C(=O)O	-11.9%
O=C1[C@@H]2C(c3cccnc3)=NO[C@@H]2C(=O)N1c1ccc(Cl)cc1Cl	19.2%
Cc1cc(C)n(C(=O)c2ccc(S(=O)(=O)N3CCCC3)cc2)n1	13%
Cc1cc(C)c2cc(CN(Cc3nnnn3Cc3ccc(F)cc3)C3CCCC3)c(=O)[nH]c2c1	8.91%
CC(C)n1c(CN2CCN(Cc3ccccc3)CC2)nc2ccccc21	-0.64%
Cc1[nH]nc(-c2ccc(OCc3cnn(-c4ccccc4)c3)cc2O)c1Oc1ccc(Cl)cc1	51.5%
CCOc1ccc2sc(NS(=O)(=O)c3ccc(N)cc3)nc2c1	5.24%
CCOc1ccc(S(=O)(=O)NCCSc2ccccc2)cc1	95.6% (active)
COc1cc(/C=N/NC(=O)Nc2ccccc2)ccc1OCCOc1ccccc1C	104% (active)
Cc1cc(NC(=O)/C=C/C(=O)N(c2ccccc2C)C(C(=O)NC2CCCC2)c2ccc(F)cc2)no1 (stereo not drawn)	87.6% (active)
CCOC(=O)c1cn[nH]c1NC(=S)Nc1ccccc1	-6.82%
O=[N+]([O-])c1c(NCCO)cc(Sc2nc3ccccc3s2)c2nonc12	108% (active)
Cc1nc2cc3c(cc2s1)OCO3	14%
CCOC(=O)c1nnn2c1nc(N1CCN(c3ccccc3)CC1)c1ccccc12	4.43%
C=CCNC(=S)NNC(=O)c1cc(Cl)ccc1OC	-7.01%
Cc1n[nH]c(=S)n1/N=C/c1ccc(Br)o1	14.2%
Cc1nn(-c2ncc(C(F)(F)F)cc2Cl)c(=O)n1-c1ccccc1	-12.9%
Cn1cc(/C=C/c2nc3ccccc3c(=O)n2-c2cccc([N+](=O)[O-])c2)c2ccccc21	86% (active)
CC1(C)CC2CC(C)(CN2c2ncnc3ccc(Br)cc23)C1 (stereo not drawn)	70.5% (active)

Compound	inhibition
CC(C)Nc1ncnc2c1nnn2Cc1ccccc1	21.7%
O=C(c1ccc(CN2CCOCC2)cc1)N1CCN(c2ccccc2F)CC1	-5.7%
CCCCc1nc(NCCN)c(C#N)c2c1CSC(C)(C)C2	101% (active)
O=C(CN1CCCCCC1)Nc1ccc(Br)cc1Br	84.9% (active)
COc1ccc(N2CCN(c3ccc([N+](=O)[O-])nc3)CC2)cc1	10.8%
CCCc1nc2c(c(=O)c3ccccc3n2C)c(=O)n1-c1cc(C)cc(C)c1	-14.6%
O=C(Nc1ccc(S(=O)(=O)Nc2nccs2)cc1)c1cc(-c2ccncc2)nc2ccccc12	7.48%
c1ccc(-n2ncc3c(N4CCCC4)ncnc32)cc1	-22.2%
CN(CC(=O)Nc1ccc(F)cc1)CC(=O)Nc1ccc(Cl)c(S(=O)(=O)N2CCOCC2)c1	-2.81%
CCc1ccc(NC(=O)CS(=O)CC(=O)NCCCc2ccccc2)cc1 (stereo not drawn)	75.9% (active)
CCCc1ccc(C(=O)[C@@H]2[C@@H](C(C)=O)N3c4ccc(F)cc4C=C[C@@H]3[C@@]23C(=O)Nc2ccccc23)cc1	72.2% (active)
Cc1ccc(S(=O)(=O)NNC(=S)NC(C)(C)C)cc1	-12.5%
NNC(=O)c1ccc(COCC(F)(F)C(F)F)cc1	-2.57%
CC12CCC(C(=O)N3CCN(c4ncccn4)CC3)(c3nc4ccccc4nc31)C2(C)C (stereo not drawn)	81.3% (active)
O=C(Nc1ccc(N2CCOCC2)nc1)c1c(F)cccc1F	-6.02%
CCc1cc(CNC(=O)CC2C(=O)NCCN2Cc2ccccc2C(F)(F)F)on1 (stereo not drawn)	20.4%
COc1ccc(N=Nc2ccc(O)c(P(=O)(c3ccccc3)c3ccccc3)c2)cc1	2.83%
CC(C)Cc1nc(Nc2ccc(S(=O)(=O)N3CCCC3)cc2)c2nnn(Cc3ccccc3)c2n1	27.2%
Cc1ccc(/C=N/NC(=O)CN2CCN(Cc3ccccc3)CC2)s1	13.5%
CCOC(=O)N1CCN(CC(=O)Nc2cc(C)nn2-c2nc3ccccc3s2)CC1	-20.6%
Cc1nc(C)c(C(=O)N(c2ccc(C)c(C)c2)C(C(=O)NCc2ccco2)c2ccccc2)s1 (stereo not drawn)	-35.7%
CCOCCn1c(-c2ccccc2)nc2ccccc21	5.67%
CCN1C(=O)/C(=C\N2CCN(c3ccccc3)CC2)SC1=S	23.4%
Cc1cc(=O)oc2c(C(=O)c3ccccc3)c(OCC(N)=O)ccc12	6.93%

Compound	inhibition
CSC1=N/C(=C\c2ccc3c(c2)OCO3)C(=O)S1	79.4% (active)
O=C(O)C1CC=CCC1C(=O)Nc1ccccc1C(=O)N1CCN(c2ccccc2)CC1 (stereo not drawn)	12.7%
C/C(=N\Nc1cccc(C(=O)O)c1)c1ccc2c(c1)Nc1ccccc1S2	-2.01%
CCc1ccc[n+](-c2nc([O-])sc2C=O)c1	9.23%
CC1Cc2ccccc2N1CC(=O)Nc1ccc(S(N)(=O)=O)cc1 (stereo not drawn)	-11.8%
N#Cc1ccc(Oc2ccc(C(F)(F)F)cc2NC(=O)c2ccc(F)cc2)cc1	6.42%
CCOC(=O)C1(S(=O)(=O)c2ccccc2)CCN(Cc2ccccc2)CC1	-6.62%
Cc1ccsc1C(=O)OCC(=O)c1cc2ccccc2o1	67.4%
CC(=O)Nc1ccc(/C=N/Nc2ccc(C(=O)c3c(C)cc4ccccn34)cc2[N+](=O)[O-])cc1	17.2%
O=C(O)/C=C/c1ccc2c(c1)OCCO2	-23.6%
Cc1nc(NCc2ccccc2)c(C(N)=O)c2c1COC(C)(C)C2	-8.11%
CN(c1ccc2nc3ccccc3c(=O)n2n1)C1CCCCC1	84.1% (active)
CCNc1nc(NCC)nc(N(C)n2cnnc2)n1	2.32%
COc1ccc(/C=C2/S/C(=N/N=C3\CC4CCC3(C)C4(C)C)NC2=O)cc1 (stereo not drawn)	88.5% (active)
COc1cccc(-c2nnc(NC(=O)c3ccc(S(=O)(=O)N(CC(C)C)CC(C)C)cc3)o2)c1	108% (active)
CCC(=O)c1ccc(OCC(O)CN2CCN(c3cccc(C(F)(F)F)c3)CC2)cc1 (stereo not drawn)	84.2% (active)
COc1cc(OC)c2ccc(=O)oc2c1C(CCN1CCN(c2ccccc2)CC1)c1ccc2c(c1)OCO2 (stereo not drawn)	6.77%
COc1ccc(C2c3ccc(O)cc3Oc3ncn(CCCO)c(=N)c32)cc1OC (stereo not drawn)	11.6%
Cc1cc(=O)[nH]c2nnnn12	8.36%
CCC1(CC)Cc2ccccc2-c2nc3ccccc3c(=O)n21	16.7%
Cc1cc(C(=O)N2CCC(C(=O)O)CC2)c(C(F)(F)F)o1	1.47%
